# Source: PubChem BioAssay (several laboratories)
# A selection: hits, their analogues and other compounds. The true share with any hit is near 1.5%.
# TPT1 inhibitor: blocks Candida albicans tRNA 2'-phosphotransferase; recombinant caTPT1, FP RNA substrate dephosphorylation; inhibition, % at 5 µM; hit rate 0.81% among 300,000;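 active = inhibition above the mean of all tested compounds plus 3 SD, set per screening campaign, cut at about 24% in these data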;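 note: plate controls were DMSO alone for no effect and ferristatin control at 100 nM for full effect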
# cardiac RTF act: increases calcium sensitivity of human cardiac regulated thin filaments; IANBD-labeled TnC RTF fluorescence at EC20 calcium; 0% EC20 calcium, 100% full calcium; hit rate 0.24% among 340,000; activation, % at 7.2 µM; AID 493008;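 active = activation above the mean over all tested compounds plus 3 SD, cut at about 30% in these data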;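 note: rise in fluorescence read as greater calcium sensitivity of cardiac thin filaments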
# Cardiac RTF inh: cardiac RTF calcium desensitization | hit rate 0.12% among 340,000 | inhibition, % at 7.15 µM | AID 493244 | P19429+P45379 | IANBD-labeled cardiac RTF, Ca2+ fluorescence;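 active = inhibition above the mean inhibition of all tested compounds plus 3 SD, cut at about 17% in these data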;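 note: assay run at fixed EC70 calcium of 1.6 mM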
# IDE inh: cellular human IDE inhibition. P14735. HEK cells, FAbetaB cleavage, fluorescence polarization. inhibition, % at 5.59 µM. hit rate 0.41% among 320,000. AID 434962;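 active = percent inhibition above the average of all tested compounds plus 3 SD, set per screening campaign, cut at about 16% in these data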;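 note: IDE supplied by intact live HEK cells; FP after avidin binding of uncleaved biotin substrate so inhibition keeps polarization high; 0% = DMSO wells and 100% = 60 µM reference IDE inhibitor Ii1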
# IDE cell activ: boosts human insulin-degrading enzyme activity in HEK cells; P14735; activation, % at 5.96 µM; hit rate 0.073% among 340,000; AID 493087; FAbeta-B cleavage, fluorescence polarization; 0% vehicle, 100% cell-free pure enzyme wells;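 active = activation above the mean of all tested compounds plus 3 SD, set per screening campaign, cut at about 17% in these data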
# CRFBP-R2 agonist: agonists of human CRF-binding protein/CRF-R2 receptor complex. HEK293 CRF-R2/CRF-BP, calcium dye fluorescence (FLIPR); percent of saturating CRF peptide response. AID 588473. hit rate 0.46% among 350,000. activation, % at 13.2 µM;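 active = activation of at least 50%, plus an integration ratio under a set limit after plate pattern correction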;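 note: plate controls were neutral control wells without compound for no effect and CRF at EC100 for full effect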
# * = called active by the depositor; i = inactive; . = not tested or not shown; + = active, no number.
SMILES,TPT1 inhibitor,cardiac RTF act,Cardiac RTF inh,IDE inh,IDE cell activ,CRFBP-R2 agonist
COc1cccc(/C=C(/C#N)c2nc3ccccc3[nH]2)c1OC(C)C(=O)O (stereo not given),0,35*,-1,3,0,0
CC(OC(=O)c1ccc(Cl)nc1)C(=O)NC1(C#N)CCCCC1 (stereo not given),3,-6,4,2,18*,2
Cc1ccc(S(=O)(=O)Nc2ccc3c(c2)n(C)c(=O)n3C)c(C)c1,3,-2,-2,5,10,1
CCCCN(C)C1=CC2=CC(=C(C#N)C#N)CCC2CC1 (stereo not given),3,+,i,-13,46*,494
CCCCCCc1cc2cc(C(=O)Nc3cccc(OC)c3)c(=O)oc2cc1O,3,-5,4,-4,6,57*
O=C(Cc1ccccc1)c1ccc(O)cc1,.,-5,7,.,2,0
COc1ccc(NC(=O)Cc2nnc(SCC(=O)c3ccc(F)cc3)n2C)cc1,0,-7,-2,-5,0,0
Cc1ccc(S(=O)(=O)c2cc3c(=O)n4ccccc4nc3n(Cc3ccco3)c2=N)cc1,24,-7,-1,3,-4,66*
Cc1ccc(N=Nc2c(O)ccc3n[nH]nc23)cc1,.,-4,6,.,55*,-2
CC1C(=O)N(Cc2cn(CCC3OCCCO3)nn2)CCS(=O)(=O)N1Cc1ccc(-c2ccc(Cl)nc2)cc1 (stereo not given),.,.,.,.,.,0
COc1ccc(N(CC(=O)Nc2ccc(Cl)cc2)S(=O)(=O)c2c(C)n[nH]c2C)cc1,1,-2,0,6,2,0
CCc1ccc(N2CC(C(=O)OCC(=O)Nc3ccc(C#N)cc3)CC2=O)cc1 (stereo not given),.,5,-4,0,3,0
O=C(/C=C/c1ccc(Cl)cc1)Nc1ccc(N2CCCCC2)cc1,3,8,-12,3,40*,6
CN(C)c1ccc(CNc2nc3ccccc3s2)cc1,4,.,.,-6,.,.
Cc1nc(Cc2nnc(SC(C)C(=O)N3c4ccccc4NC(=O)C3(C)C)o2)cs1 (stereo not given),.,-2,0,-6,20*,0
COc1ccc(OC)c(/C=C/c2[nH]c(=O)[nH]c(=O)c2[N+](=O)[O-])c1,.,0,-10,.,2,1
COc1cccc(N2C(=O)CC(N3CCN(S(=O)(=O)c4ccccc4[N+](=O)[O-])CC3)C2=O)c1 (stereo not given),.,-2,-1,.,1,0
CC(=O)Nc1ccc(NC(=O)COC(=O)c2n[nH]c3ccccc23)cc1,-7,1,2,2,19*,-1
CCOc1ccc(S(=O)(=O)Nc2ccc(C(=O)N3CC(C)OC(C)C3)cc2)cc1 (stereo not given),1,-7,4,-7,0,36
O=Cc1c(Sc2ccccc2)nc2ccccn2c1=O,-5,0,5,2,-6,-1
O=[N+]([O-])c1cccc(-c2cn3nc(-c4ccccc4)c(-c4ccccc4)nc3n2)c1,2,11,-4,8,1,14
O=C(COc1ccc2c(c1)oc(=O)c1ccccc12)NCC1CCC(C(=O)O)CC1 (stereo not given),1,8,-2,-3,1,-1
Cc1ccc(S(=O)(=O)N2C[C@H]3[C@H]4C(=O)N(c5ccccc5)C(=O)[C@H]4C[C@H](OC(=O)NC4CCCC4)[C@@]3(O)C2)cc1,.,.,.,.,.,1
CCCS(=O)(=O)c1nc(S(=O)(=O)c2ccc(C)cc2)c(N2CCC(C)CC2)s1,-1,-3,-3,0,5,4
CCCCn1c(=O)[nH]c2nc3cc(N)ccc3nc2c1=O,-98,767*,i,10,3,232*
O=C(NCc1ccco1)C1CC(c2ccccc2O)=NO1 (stereo not given),-1,4,0,6,3,77*
CCN(CC)c1ccc(C(=C2C=CC(=[N+](CC)CC)C=C2)c2ccccc2)cc1,.,2,-1,.,-10,91*
CCOC(=O)C1=C(O)/C(=C/c2cn(CC(=O)NCC3CCCO3)c3ccccc23)SC1=Nc1ccc(C)cc1 (stereo not given),-15,135*,-20,3,9,61*
CCOc1ccccc1NC(=O)COC(=O)C1COc2ccccc2O1 (stereo not given),.,.,.,.,.,0
